# Results as given in ChEMBL document CHEMBL2218924, “A broad activity screen in support of a chemogenomic map for kinase signalling research and drug discovery” (Biochem J, 2013).
# Assays:
# [1] = target: T1, Ephrin type-B receptor 1 (Homo sapiens) (UniProt P54762); settings: at 10 µM
# T1 sequence (whole entry): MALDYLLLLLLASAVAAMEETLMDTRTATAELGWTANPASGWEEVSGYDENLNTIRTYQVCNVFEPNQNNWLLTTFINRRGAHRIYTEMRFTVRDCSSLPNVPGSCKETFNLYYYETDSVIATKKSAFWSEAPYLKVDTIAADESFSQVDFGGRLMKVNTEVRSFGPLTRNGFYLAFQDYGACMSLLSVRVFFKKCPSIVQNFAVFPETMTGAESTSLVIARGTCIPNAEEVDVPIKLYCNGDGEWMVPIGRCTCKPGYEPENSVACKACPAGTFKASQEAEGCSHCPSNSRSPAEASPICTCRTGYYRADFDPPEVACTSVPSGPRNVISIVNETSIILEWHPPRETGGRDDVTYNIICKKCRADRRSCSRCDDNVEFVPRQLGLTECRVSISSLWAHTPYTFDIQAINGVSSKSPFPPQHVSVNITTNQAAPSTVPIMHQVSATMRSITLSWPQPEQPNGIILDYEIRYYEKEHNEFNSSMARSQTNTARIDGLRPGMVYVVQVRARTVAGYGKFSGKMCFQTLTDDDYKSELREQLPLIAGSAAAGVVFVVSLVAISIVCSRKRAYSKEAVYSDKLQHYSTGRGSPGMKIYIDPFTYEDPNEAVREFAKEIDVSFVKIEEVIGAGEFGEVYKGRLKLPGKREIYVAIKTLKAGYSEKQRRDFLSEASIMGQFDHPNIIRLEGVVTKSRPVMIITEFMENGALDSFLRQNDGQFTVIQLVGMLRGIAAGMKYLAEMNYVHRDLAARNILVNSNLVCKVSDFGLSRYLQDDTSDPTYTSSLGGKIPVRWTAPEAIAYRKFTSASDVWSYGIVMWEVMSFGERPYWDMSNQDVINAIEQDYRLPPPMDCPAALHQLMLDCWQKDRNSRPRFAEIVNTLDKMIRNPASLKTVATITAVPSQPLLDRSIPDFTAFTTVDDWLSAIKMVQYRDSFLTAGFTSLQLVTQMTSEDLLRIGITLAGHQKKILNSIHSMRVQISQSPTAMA
# [2] = target: T2, Ephrin type-B receptor 2 (Homo sapiens) (UniProt P29323); settings: at 1 µM
# T2 sequence (whole entry): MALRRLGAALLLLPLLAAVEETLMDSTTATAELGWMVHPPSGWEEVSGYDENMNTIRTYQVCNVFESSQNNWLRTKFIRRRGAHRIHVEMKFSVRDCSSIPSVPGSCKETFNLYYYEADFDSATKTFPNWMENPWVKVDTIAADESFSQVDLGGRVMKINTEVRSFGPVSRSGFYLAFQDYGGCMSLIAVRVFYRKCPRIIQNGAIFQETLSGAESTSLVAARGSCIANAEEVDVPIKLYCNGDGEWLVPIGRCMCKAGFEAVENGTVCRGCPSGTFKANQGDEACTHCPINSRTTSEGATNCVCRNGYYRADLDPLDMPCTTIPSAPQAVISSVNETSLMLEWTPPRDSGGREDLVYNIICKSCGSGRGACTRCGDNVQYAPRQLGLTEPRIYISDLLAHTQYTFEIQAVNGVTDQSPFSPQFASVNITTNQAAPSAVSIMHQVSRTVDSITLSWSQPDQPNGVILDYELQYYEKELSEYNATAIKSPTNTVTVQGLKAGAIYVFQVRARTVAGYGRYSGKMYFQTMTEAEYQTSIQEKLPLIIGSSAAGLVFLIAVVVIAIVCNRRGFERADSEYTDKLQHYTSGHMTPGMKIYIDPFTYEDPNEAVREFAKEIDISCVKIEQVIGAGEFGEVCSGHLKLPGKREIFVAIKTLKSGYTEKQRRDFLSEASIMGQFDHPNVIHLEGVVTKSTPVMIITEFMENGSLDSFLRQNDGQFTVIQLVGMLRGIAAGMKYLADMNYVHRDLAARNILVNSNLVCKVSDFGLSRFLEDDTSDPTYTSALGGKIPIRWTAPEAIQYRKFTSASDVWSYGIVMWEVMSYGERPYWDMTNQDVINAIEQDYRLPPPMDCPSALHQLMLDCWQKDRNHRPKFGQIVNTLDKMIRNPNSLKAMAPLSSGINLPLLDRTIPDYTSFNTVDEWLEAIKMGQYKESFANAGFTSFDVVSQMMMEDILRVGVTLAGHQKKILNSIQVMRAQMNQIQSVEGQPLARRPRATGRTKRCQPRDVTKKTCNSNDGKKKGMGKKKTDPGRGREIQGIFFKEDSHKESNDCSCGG
# [3] = target: T2, Ephrin type-B receptor 2 (Homo sapiens); settings: at 10 µM
# [4] = target: T3, Ephrin type-B receptor 3 (Homo sapiens) (UniProt P54753); settings: at 1 µM
# T3 sequence (whole entry): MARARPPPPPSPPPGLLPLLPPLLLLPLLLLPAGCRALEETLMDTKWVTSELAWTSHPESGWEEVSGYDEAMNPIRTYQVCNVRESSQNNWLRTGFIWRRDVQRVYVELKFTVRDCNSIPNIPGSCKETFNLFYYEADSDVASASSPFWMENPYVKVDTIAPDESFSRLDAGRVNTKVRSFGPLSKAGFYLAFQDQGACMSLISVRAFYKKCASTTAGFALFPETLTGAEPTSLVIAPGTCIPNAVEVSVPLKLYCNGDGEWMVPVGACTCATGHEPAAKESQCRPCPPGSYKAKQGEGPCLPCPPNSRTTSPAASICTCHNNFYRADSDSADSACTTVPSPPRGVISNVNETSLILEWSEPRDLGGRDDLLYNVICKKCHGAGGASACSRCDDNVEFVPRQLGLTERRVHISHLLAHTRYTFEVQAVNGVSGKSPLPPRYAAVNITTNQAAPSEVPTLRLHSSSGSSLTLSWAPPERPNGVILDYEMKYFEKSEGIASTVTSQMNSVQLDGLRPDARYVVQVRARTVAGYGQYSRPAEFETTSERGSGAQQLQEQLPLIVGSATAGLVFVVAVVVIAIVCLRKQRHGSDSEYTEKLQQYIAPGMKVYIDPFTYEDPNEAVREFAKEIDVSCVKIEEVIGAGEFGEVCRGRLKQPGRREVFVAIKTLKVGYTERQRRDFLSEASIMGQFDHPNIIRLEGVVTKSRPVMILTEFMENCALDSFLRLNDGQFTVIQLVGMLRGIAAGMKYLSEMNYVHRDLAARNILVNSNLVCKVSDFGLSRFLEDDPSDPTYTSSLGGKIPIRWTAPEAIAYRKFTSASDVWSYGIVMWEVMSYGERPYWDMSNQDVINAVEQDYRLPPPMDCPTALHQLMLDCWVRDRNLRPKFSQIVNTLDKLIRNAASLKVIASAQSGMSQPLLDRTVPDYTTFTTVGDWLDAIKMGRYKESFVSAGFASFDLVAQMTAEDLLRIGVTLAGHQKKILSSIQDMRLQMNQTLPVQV
# [5] = target: T3, Ephrin type-B receptor 3 (Homo sapiens); settings: at 10 µM
# [6] = target: T4, Ephrin type-B receptor 4 (Homo sapiens) (UniProt P54760); settings: at 1 µM
# T4 sequence (whole entry): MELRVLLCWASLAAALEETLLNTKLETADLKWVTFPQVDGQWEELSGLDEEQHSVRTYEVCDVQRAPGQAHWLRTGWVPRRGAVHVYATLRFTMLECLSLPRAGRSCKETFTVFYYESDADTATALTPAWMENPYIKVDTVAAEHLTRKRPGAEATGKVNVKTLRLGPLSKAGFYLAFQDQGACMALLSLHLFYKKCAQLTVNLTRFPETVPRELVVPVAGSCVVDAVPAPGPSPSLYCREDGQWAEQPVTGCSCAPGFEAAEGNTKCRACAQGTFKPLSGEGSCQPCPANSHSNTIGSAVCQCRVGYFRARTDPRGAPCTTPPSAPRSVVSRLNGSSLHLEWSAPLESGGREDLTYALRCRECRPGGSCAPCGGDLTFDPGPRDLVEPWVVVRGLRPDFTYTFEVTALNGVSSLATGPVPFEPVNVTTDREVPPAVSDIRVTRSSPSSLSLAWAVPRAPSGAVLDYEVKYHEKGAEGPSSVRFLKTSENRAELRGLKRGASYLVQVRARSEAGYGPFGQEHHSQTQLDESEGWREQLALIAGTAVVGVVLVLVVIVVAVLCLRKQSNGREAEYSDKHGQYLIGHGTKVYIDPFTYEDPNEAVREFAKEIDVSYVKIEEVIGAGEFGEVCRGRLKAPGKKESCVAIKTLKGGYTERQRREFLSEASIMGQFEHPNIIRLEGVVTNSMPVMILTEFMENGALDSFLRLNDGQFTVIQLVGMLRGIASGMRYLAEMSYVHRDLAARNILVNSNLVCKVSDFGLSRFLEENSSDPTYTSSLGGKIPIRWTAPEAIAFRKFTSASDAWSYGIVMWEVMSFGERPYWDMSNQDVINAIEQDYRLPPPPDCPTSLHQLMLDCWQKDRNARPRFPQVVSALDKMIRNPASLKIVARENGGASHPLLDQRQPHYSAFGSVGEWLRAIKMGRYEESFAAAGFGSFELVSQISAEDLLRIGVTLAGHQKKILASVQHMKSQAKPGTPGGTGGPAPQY
# [7] = target: T4, Ephrin type-B receptor 4 (Homo sapiens); settings: at 10 µM
# [8] = target: Receptor tyrosine-protein kinase erbB-4 (Homo sapiens) (UniProt Q15303); settings: at 1 µM
# Sequence of Receptor tyrosine-protein kinase erbB-4 (Homo sapiens) (Q15303 whole entry): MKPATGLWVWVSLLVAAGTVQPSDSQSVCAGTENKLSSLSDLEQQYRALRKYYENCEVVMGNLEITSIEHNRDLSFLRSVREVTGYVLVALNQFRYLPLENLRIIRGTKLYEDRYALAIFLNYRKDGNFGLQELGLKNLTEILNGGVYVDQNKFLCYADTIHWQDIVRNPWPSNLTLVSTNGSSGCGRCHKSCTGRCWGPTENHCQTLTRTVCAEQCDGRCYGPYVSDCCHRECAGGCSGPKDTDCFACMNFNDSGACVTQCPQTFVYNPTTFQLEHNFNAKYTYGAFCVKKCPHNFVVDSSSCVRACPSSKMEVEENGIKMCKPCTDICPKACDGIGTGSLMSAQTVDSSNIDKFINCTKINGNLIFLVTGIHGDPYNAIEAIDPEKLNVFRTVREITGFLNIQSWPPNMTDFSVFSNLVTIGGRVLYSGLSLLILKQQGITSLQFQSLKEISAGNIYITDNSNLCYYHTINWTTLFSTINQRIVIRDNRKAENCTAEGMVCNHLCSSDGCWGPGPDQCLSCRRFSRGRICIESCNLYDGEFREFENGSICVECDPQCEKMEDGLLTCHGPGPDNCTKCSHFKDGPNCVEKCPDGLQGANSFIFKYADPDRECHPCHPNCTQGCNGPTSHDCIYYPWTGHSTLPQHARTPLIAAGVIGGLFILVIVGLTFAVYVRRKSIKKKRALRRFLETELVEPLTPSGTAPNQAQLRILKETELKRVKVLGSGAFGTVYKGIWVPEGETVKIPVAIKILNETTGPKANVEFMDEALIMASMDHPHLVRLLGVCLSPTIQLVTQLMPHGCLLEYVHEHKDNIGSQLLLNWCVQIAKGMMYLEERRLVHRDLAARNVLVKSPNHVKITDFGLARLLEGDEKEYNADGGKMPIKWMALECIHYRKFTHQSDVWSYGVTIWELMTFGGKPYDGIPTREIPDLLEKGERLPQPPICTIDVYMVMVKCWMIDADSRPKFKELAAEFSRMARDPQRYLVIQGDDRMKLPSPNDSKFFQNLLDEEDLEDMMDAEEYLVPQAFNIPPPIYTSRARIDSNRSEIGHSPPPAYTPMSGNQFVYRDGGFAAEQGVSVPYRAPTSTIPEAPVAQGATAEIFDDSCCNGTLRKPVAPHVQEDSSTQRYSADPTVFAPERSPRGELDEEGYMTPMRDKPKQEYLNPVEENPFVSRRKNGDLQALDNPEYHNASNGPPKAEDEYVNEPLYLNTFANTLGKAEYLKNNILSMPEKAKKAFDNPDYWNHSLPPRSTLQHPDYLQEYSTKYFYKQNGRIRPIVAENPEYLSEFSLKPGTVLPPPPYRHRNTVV
# [9] = target: Receptor tyrosine-protein kinase erbB-4 (Homo sapiens) (UniProt Q15303); settings: at 10 µM
# [10] = target: Focal adhesion kinase 1 (Homo sapiens) (UniProt Q05397); settings: at 1 µM
# Sequence of Focal adhesion kinase 1 (Homo sapiens) (Q05397 2-1052 limits assumed): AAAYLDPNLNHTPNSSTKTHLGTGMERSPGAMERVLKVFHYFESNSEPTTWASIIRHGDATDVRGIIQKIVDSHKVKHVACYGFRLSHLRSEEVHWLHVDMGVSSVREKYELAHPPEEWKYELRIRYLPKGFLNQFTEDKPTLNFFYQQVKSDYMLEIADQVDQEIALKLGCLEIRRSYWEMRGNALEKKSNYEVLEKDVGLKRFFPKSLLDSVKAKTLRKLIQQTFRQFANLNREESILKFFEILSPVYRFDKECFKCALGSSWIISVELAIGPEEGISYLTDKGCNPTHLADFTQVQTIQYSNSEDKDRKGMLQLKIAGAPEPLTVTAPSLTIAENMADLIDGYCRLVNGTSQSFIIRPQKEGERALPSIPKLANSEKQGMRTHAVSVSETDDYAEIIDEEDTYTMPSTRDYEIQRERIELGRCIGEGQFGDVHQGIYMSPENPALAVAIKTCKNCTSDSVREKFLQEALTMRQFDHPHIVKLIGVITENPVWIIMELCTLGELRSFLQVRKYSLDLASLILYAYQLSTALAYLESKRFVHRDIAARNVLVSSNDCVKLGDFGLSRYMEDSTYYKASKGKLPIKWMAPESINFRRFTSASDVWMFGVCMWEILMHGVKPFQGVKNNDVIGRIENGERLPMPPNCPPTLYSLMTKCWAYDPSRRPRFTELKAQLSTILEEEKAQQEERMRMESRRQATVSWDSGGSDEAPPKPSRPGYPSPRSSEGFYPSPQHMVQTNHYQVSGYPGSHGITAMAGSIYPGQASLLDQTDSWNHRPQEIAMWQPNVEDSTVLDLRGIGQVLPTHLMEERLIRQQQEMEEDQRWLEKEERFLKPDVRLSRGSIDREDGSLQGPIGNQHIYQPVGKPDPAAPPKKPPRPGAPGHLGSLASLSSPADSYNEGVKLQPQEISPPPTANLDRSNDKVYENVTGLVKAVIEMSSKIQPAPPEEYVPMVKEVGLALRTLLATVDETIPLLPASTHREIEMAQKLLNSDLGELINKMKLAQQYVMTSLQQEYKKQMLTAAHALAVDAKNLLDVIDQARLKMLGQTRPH
compound,measurement,setting,value
COc1ccc(S(=O)(=O)N(CCO)c2ccccc2CN(C)C/C=C/c2ccc(Cl)cc2)cc1,residual activity,[1],90%
same,residual activity,[2],115%
same,residual activity,[3],120%
same,residual activity,[4],112% (inactive)
same,residual activity,[5],107%
same,residual activity,[6],86%
same,residual activity,[7],79%
same,residual activity,[8],110%
same,residual activity,[9],77%
same,residual activity,[10],93%
